Source: article PMC5540273 (PLoS ONE, 2017)

test system: CAMK1D; details: concentration: 1 μM, replicates: in singlicate; n = 1
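Note: KINOMEscan kinase panel screen.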

| SMILES | %Inh [%] |
| --- | --- |
| COc1cc(Nc2nccc(N3CCC(NS(=O)(=O)c4ccc(NC(C)=O)cc4)CC3)n2)cc(OC)c1OC [GSK1379825] | 15 |
| Cc1cc(-c2ccnc(Nc3cccc(C#N)c3)n2)cc(C)c1O [GSK1440913] | 8 |
| Cc1ccc(C)c(NC(=O)Nc2ccc(C)c(-c3ccc(C(=O)Nc4ccncc4)cc3)c2)c1 [GSK1398473] | 13 |
| CN(C)CCNS(=O)(=O)c1ccc(-c2ccnc3[nH]ccc23)cc1 [GSK977620] | 66 |
| O=C(Nc1n[nH]c2nc(-c3cccc(O)c3)ccc12)C1CC1 [SB-711805] | 19 |
| COc1cccc(C2=C(Nc3cccc(O)c3)C(=O)NC2=O)c1 [SB-390771] | 13 |
| CSc1ccc(NC2=C(c3ccc(Cl)cc3)C(=O)NC2=O)cc1 [SB-317658] | 13 |
| Cc1ccc(O)cc1Nc1ccnc2cc(-c3ccc(CN4CCCCC4)o3)ccc12 [GW557777] | 4 |
| Fc1cc(Cl)ccc1Nc1ccnc2cc(-c3ccc(CN4CCOCC4)o3)ccc12 [GW560109] | 0 |
| COC(=O)Nc1nc2ccc(Oc3ccc(NC(=O)Nc4cc(C(F)(F)F)ccc4F)cc3)cc2[nH]1.Cl [GW654607] | 0 |
| CN(c1ccc(NC(=O)N2CCN(CCCN3CCOCC3)CC2)cc1)c1ccnc(Nc2ccc(CS(C)(=O)=O)cc2)n1.Cl [GW830899] | 5 |
| CCn1c(-c2nonc2N)nc2c(-c3ccccc3)ncc(OCCCN)c21.O=C(O)C(F)(F)F.O=C(O)C(F)(F)F [GSK260205] | 6 |
| COc1cc(Nc2nccc(N3CCC(NC(=O)Nc4ccc5c(c4)OCO5)C3)n2)cc(OC)c1OC (stereo not drawn) [GSK1379766] | 19 |
| Cc1ccc(NC(=O)c2ccnc(N3CCCCC3)c2)cc1-c1ccc(C(=O)NCC2CC2)cc1 [GW775610] | 0 |
| COC(=O)Nc1nc2ccc(Oc3ccc(CC(=O)Nc4cc(C(F)(F)F)ccc4F)cc3)cc2[nH]1 [GW680903] | 0 |
| COc1ccc(NC(=O)c2ccoc2)cc1-c1ccc(C(=O)NCC2CC2)cc1 [GW810437] | 0 |
| Cc1cccc(Nc2nc(NCCN)ncc2C(N)=O)c1 [GSK1292139] | 84 |

| SMILES | %Inh [%] |
| --- | --- |
| Cl.N#CCc1ccc(Nc2nccc(Nc3ccc(Oc4ccccc4)cc3)n2)cc1 [GW639905] | 0 |
| Fc1cc(Cl)ccc1Nc1ccnc2cc(-c3ccc(CN4CCSCC4)o3)ccc12 [GW560106] | 11 |
| NCCC(NC(=O)c1cc(Br)c(-c2ccnc3[nH]ccc23)s1)c1ccccc1.O=C(O)C(F)(F)F.O=C(O)C(F)(F)F (stereo not drawn) [GSK1307810] | 34 |
| O=C(O)C(F)(F)F.O=c1[nH]ccc2nc(N[C@@H]3CCNC3)nc(Nc3ccc4c(c3)S(=O)(=O)CC4)c12 [GSK2181306] | 98.6 |
| Cc1ccccc1CC(=O)N1CCc2cc(-c3cn(C)c4ncnc(N)c34)ccc21 [GSK2603346] | 13 |
| CCNC(=O)/C=C/c1n[nH]c2cc(Sc3ccccc3C(=O)NC)ccc12 | 22 |
| Nc1ncc(-c2ccc3nccc(-c4ccncc4)c3c2)cc1S(=O)(=O)N1CCCCC1 [GSK1693850] | 25 |
| CS(=O)(=O)c1cccc(CNc2nc(Nc3ccc4c(c3)CCC(=O)N4)ncc2C(F)(F)F)c1 | 8 |
| COc1ccc(C)c(Nc2ccnc(Nc3ccc(-c4cnc[nH]4)cc3)n2)c1.Cl [GW784041] | 25 |
| O=C(O)C(F)(F)F.O=c1[nH]ccc2nc(N[C@@H]3CCNC3)nc(Nc3cc(Cl)cc(Cl)c3)c12 [GSK2188764] | 97.9 |
| Cl.Cl.NC(CNC(=O)c1cc(Br)c(-c2ccnc3[nH]ccc23)s1)c1ccccc1 (stereo not drawn) [GSK1322949] | 63 |
| COC(=O)Nc1nc2cc(Oc3ccc(NC(=O)Nc4cccc(SC)c4)cc3)ccc2[nH]1.Cl [GW697999] | 7 |
| CCOc1nccc(-c2c(-c3ccc(F)cc3)ncn2C2CCNCC2)n1 [SB-249175] | 0 |
| Cl.Cl.NCC(NC(=O)c1cc(-c2cccnc2)c(-c2ccnc3[nH]ccc23)s1)c1ccccc1 (stereo not drawn) [GSK1323434] | 18 |
| Nc1ncnc2scc(-c3ccc(NC(=O)Cc4cc(F)ccc4F)cc3)c12.O=C(O)C(F)(F)F [SB-731254-M] | 11 |
| Cn1cc(-c2ccc3c(c2)CCN3C(=O)Cc2cc(F)cc(C(F)(F)F)c2)c2c(N)ncnc21 [GSK2635225] | 11 |
